Sa growth inh = S. aureus growth inhibition at 42 and 30 °C, primary screen, LtaS inhibitor project, RN4220, two temperatures | relative growth, % (concentration not given with the values) | OD600, 20 h, 42 °C; stronger effect = lower value | hit rate 0.53% among 170,000 | AID 720641, 2013;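 active means relative growth at most 50% at the other temperature and 20+ points below 30 °C, or under 10% at both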
S aureus helic = inhibitors of S. aureus replicative helicase, primary screen, biochemical, fluorescence unwinding readout | replicative DNA helicase (DnaC/DnaB), Staphylococcus aureus | purified S. aureus helicase, fluorescence unwinding assay | inhibition, % (no concentration beside the values) | hit rate 0.05% among 120,000; in the data active means inhibition above about 25%, passing the limit was not always enough
Each line names hits and unclear results; the compound was inactive in the other large screens. Only some compounds are listed: those with a hit (about 0.52% of all), similar ones and a draw of the others.

CN(Cc1coc(-c2ccccc2)n1)Cc1coc(-c2ccccc2)n1	Sa growth inh -1.3
COc1ccccc1CC(=O)n1cccn1	none
COc1ccccc1C(=O)Nc1nc2ccccc2n1CCOc1ccccc1	Sa growth inh 1.0
CCOC(=O)c1nnc(-c2ccc3c(c2)OCO3)o1	none
N#CC(C#N)=NNc1ccc2c(c1)OCO2	Sa growth inh 0.6
O=C(Nc1cccc(Cl)c1)c1c(NC(=O)C(F)(F)F)sc2c1CCCC2	Sa growth inh -1.2 (no result: S aureus helic)
Nn1c(SCC(=O)c2ccc[nH]2)nnc1SCC(=O)c1ccc[nH]1	none
COc1cc(C(=O)N2CCc3ccccc3C2)cc(NC(=O)c2ccco2)c1OC	none
O=C(Nc1ccc(Cl)c(Cl)c1)OCc1ccco1	none
O=C(O)Cc1coc(-c2ccc(F)cc2)n1	none
O=C(COC(=O)c1cc(C(F)(F)F)cc(C(F)(F)F)c1)NCC1CCCO1 (centres undefined)	none
N=C1S/C(=C/c2ccccc2)C(=O)N1c1nonc1N	none
Cc1cccc(C(=O)Nc2nc3c(s2)CCCC3)c1	none (no result: S aureus helic)
CCN1C(=O)c2ccccc2Sc2ccc(NC(=O)Nc3ccccc3OC)cc21	none (no result: S aureus helic)
CO[C@@]1(NC(=O)Cc2cccs2)C(=O)N2C(C(=O)O)=C(COC(N)=O)CS[C@@H]21	Sa growth inh -1.0 (no result: S aureus helic)
O=C1CSC(=S)N1c1cccc(C(F)(F)F)c1	none (no result: Sa growth inh)
Cc1oc2c(c1C(=O)N1CCc3ccccc3C1)C(=O)c1ccccc1C2=O	Sa growth inh 6.5
C/C(=N\N=C(/N)SC1CC(=O)N(C)C1=O)c1ccc(F)cc1 (centres undefined)	none
CN(Cn1nc2sc3ccccc3n2c1=S)C1CCCCC1	none
CC(=O)OCC1=C(C(=O)O)N2C(=O)[C@@H](NC(=O)CSc3ccncc3)[C@H]2SC1	Sa growth inh -0.3 (no result: S aureus helic)
CC[C@H]1OC(=O)[C@H](C)[C@@H](O[C@H]2C[C@@](C)(OC)[C@@H](O)[C@H](C)O2)[C@H](C)[C@@H](O[C@@H]2O[C@H](C)C[C@H](N(C)C)[C@H]2O)[C@](C)(O)C[C@@H](C)/C(=N\OCOCCOC)[C@H](C)[C@@H](O)[C@]1(C)O	Sa growth inh 0.1 (no result: S aureus helic)
O=C1C=CC(=O)N1CCc1ccc(Cl)cc1	Sa growth inh 9.7
CC1CCCCN1C(=O)Nc1c[nH]c2ccccc12 (centres undefined)	Sa growth inh 2.7
O=C1C=CC(=O)N1CCc1ccccc1	none
Cc1nccc(-c2cccc(NN=C(C#N)C#N)c2)n1	Sa growth inh -0.4
C=CCc1cccc(CNc2ccc(Cl)cc2)c1O	none
COC(=O)C(C)Sc1cc(C)c2ccccc2n1 (centres undefined)	none
C=CCN(CC=C)Cn1nc(-c2c[nH]c3ccccc23)oc1=S	Sa growth inh 43
COc1ccc(NC(=O)c2ccc(-c3nc(COc4ccccc4)c(C)o3)cc2)c(OC)c1	none
O=C1C(Nc2cccc(O)c2)=C(n2nnc3ccccc32)C(=O)c2ccccc21	Sa growth inh 0.6
Cc1nn(-c2ccccc2)c2[nH]c(=O)cc(CCl)c12	none
CC1(C)CC(CC#N)(Cc2ccccc2)CCO1 (centres undefined)	none
CCCN(CCC)Cn1nc(-c2ccc3c(c2)OCO3)oc1=S	Sa growth inh 39
O=C(/C=C(\O)c1ccc(Cl)cc1)C(F)(F)F	Sa growth inh -0.1
COc1ccc(C(=O)NCCSc2nnnn2-c2ccccc2)cc1	none
CN1CCc2c(OCc3ccc(Cl)cc3)cccc2C1=O	Sa growth inh 6.4
Brc1ccc(NC2=NCCCCCC2)cc1	none
O=c1ccc(-c2ccco2)n[nH]1	none
CC1=C(C(=O)O)N2C(=O)[C@@H](NC(=O)[C@H](N)c3ccccc3)[C@H]2SC1	none (no result: S aureus helic)
CCn1c(=O)c2sccc2n2c(CCCC(=O)NCCc3ccccc3)nnc12	none
CO/N=C(\C(=O)N[C@@H]1C(=O)N2C(C(=O)O)=C(COC(C)=O)CS[C@H]12)c1csc(N)n1	Sa growth inh -0.8 (no result: S aureus helic)
COc1ccc(-c2cc(-c3ccccc3O)nc(NC(N)=S)n2)cc1	none
Oc1ccccc1C1CC(c2cccc(Br)c2)=NC(c2ccc(Br)cc2)N1 (centres undefined)	none
Cc1cc(NS(=O)(=O)c2ccc(N=Cc3ccccc3O)cc2)no1	none
O=C(NCCO)c1ccc2c(c1)OCO2	none
Cc1oc2c(c1C(=O)NCc1ccccn1)C(=O)c1ccccc1C2=O	Sa growth inh 0.6
NC[C@H]1O[C@H](O[C@H]2[C@H](O)[C@@H](O[C@H]3O[C@H](CO)[C@@H](O)[C@H](N)[C@H]3O)[C@H](N)C[C@@H]2N)[C@H](N)[C@@H](O)[C@@H]1O	Sa growth inh -0.2 (no result: S aureus helic)
Cc1cccc(C)c1-n1nnnc1S(=O)(=O)Cc1ccccc1Cl	none
Cc1ccc2c(Cl)cc(Cl)c(OCC(=O)NCc3ccco3)c2n1	Sa growth inh -1.6
CCN(CC)S(=O)(=O)c1cccc(C(=O)OCC(=O)c2ccc3c(c2)OCO3)c1	none
Cc1cc(O)c(Cc2cc(Cl)c3cccnc3c2O)c(=O)o1	Sa growth inh 4.0
N#CC(C#N)=C(Nc1ccc(Br)cc1)SCc1ccc(F)cc1	none
COc1cc2nc(N3CCN(c4cc(C)ccc4C)CC3)nc(N)c2cc1OC	Sa growth inh -0.7
O=c1c(=NNc2ccccc2)c(=O)c2ccccc12	none (no result: S aureus helic)
CCOC(=O)COc1cc(OCC(=O)OCC)c2c3c(c(=O)oc2c1)CCC3	none
Oc1ccc(Br)cc1C1CC(c2ccccc2)=NC(c2ccco2)N1 (centres undefined)	Sa growth inh 2.5
CCOC(=O)C1=C(CC)Nc2ccccc2N=C1NC(=O)C1CC(=O)N(CCc2ccccc2)C1 (centres undefined)	none
O=C(O)c1nccnc1C(=O)N1CCN(C(c2ccccc2)c2ccccc2)CC1	none
Cc1c(O)ccc2c(=O)c(-c3ccc4ccccc4n3)coc12	none
Cc1cccc(NC(=O)c2nc(S(C)(=O)=O)ncc2Cl)c1	Sa growth inh 1.0 (no result: S aureus helic)
CCn1c2ccccc2c2cc(C#N)ccc21	Sa growth inh 44.3
CCCCc1nnc(NC(=O)c2c(OC)cccc2OC)s1	none
N#CCOC(=O)C1COc2ccccc2O1 (centres undefined)	none
CC1Cc2ccccc2N1C(=O)Nc1c[nH]c2ccccc12 (centres undefined)	none
COc1ccccc1OCCn1c(NC(=O)c2ccccc2)nc2ccccc21	none (no result: S aureus helic)
Cc1ccccc1NC(=O)N1CC(C)Sc2ccccc21 (centres undefined)	none
Cc1cc(/C=N/NS(=O)(=O)c2cccc(C(F)(F)F)c2)no1	none
COc1ccc(NC(=O)c2sc(=S)n3c2[nH]c(=O)c2ccccc23)cc1	none
CCN1C(C(=O)c2ccccc2)=C(OC(=O)c2ccc(Cl)cc2)c2ccccc2S1(=O)=O	none (no result: S aureus helic)
Cc1c(C)[n+]([O-])c2ccc3c(non3O)c12	Sa growth inh 1.9
O=C1C=C2N(c3ccccc3)CCOC2(O)c2ccccc21 (centres undefined)	Sa growth inh 4.8
O=C(Oc1c(Cl)cc(Cl)c2cccnc12)c1ccco1	Sa growth inh 1.7

Screening data deposited in PubChem BioAssay by ICCB-Longwood Screening Facility, Harvard Medical School.
